Reference: the supplement of paper PMC3334620
Whole data set: some 33,000 sequences, median “E-score (-0.5 to 0.5)” near -0.0014, cut for the highest 2% near 0.25. What follows is part of a selection rich in the highest values, with near analogues and random picks from the rest.

The sequences below were run against T1, Cad1 (UniProt P24813) (assay: PBM E-score (8-mer binding enrichment) (E-score (-0.5 to 0.5)); higher = stronger / more preferred TF binding). Conditions: protein concentration: 100 nM; construct: GST-full length.
T1 sequence: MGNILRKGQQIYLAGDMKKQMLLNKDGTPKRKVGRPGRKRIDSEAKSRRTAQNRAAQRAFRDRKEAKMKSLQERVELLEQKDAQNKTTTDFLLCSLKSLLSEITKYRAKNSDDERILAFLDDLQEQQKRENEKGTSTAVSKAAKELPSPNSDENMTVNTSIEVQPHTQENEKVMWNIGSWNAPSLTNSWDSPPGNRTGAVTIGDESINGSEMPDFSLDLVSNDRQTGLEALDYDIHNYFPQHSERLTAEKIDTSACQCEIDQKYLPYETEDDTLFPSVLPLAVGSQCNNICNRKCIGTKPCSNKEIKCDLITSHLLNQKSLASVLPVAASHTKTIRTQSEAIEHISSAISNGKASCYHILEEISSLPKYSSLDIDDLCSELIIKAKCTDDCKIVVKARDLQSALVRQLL
Outline: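 Universal all-10-mer Agilent arrays, fresh or stripped once, were converted to double-stranded form by primer extension. GST-tagged yeast transcription factors from PURExpress in vitro transcription/translation, full-length or DNA-binding domain only, were applied at about 100-200 nM and detected with fluorescent anti-GST. After masliner normalisation, the Universal PBM Analysis Suite scored each ungapped eight-base word together with its reverse complement by E-score.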

Sequence | PBM E-score
CCGCGAAG | 0.12
CCGTAATA | 0.113
AATACTAT | -0.0768
ATAGGCAT | -0.202
ATAAATAA | 0.239
ATTTAATC | 0.285
CCATATTA | 0.148
CCAATTAG | 0.223
AAGCCCAC | -0.0637
CCAGCTGA | 0.155
ACGAACAA | 0.184
CGTATGGC | 0.14
GCAATACC | -0.0457
AATATTGG | 0.0135
CATTACAC | 0.0518
AATTGATG | 0.251
ATTAACTA | -0.00319
CAAGCGCC | -0.119
CGACAAAA | 0.136
CAACGCGG | 0.0152
AAAGTTCT | 0.0926
AGAATTAG | 0.00824
AACTAATT | 0.217
AATCGATT | 0.198
CTCAGCCC | -0.21

Sequence | PBM E-score
AGAGTTTG | 0.0139
CCGATGGC | -0.118
GGCGCTCA | 0.149
ATATCAAT | 0.253
CAAGGGAC | -0.0828
CACAAATA | 0.259
ACCTAATC | 0.259
CAACCGCG | 0.297
ATACCATA | 0.27
GCCTTCAA | 0.0307
CAACATAG | -0.073
AAAGATTA | 0.152
ACAATTAC | 0.119
ACTCGACT | -0.153
AATTACAT | 0.354
ACATAATC | 0.309
CATAACTC | -0.0187
AATCCGCG | 0.13
GTTAATAA | 0.249
ATCATAAC | 0.273
ATCGATGG | 0.0786
CAACTCGA | 0.175
CTCGTAAC | 0.112
ATCCGCCA | 0.0883
CGGCTAAA | -0.0162

Sequence | PBM E-score
CCCACACA | 0.00769
TACTTGAA | 0.0482
GATTACTA | 0.392
CGGCTCCA | -0.0781
CAGAGACG | 0.0945
CATAATTA | 0.279
ATGAAAAG | 0.0321
CTAAGCAC | 0.294
AGTCCACA | -0.141
ACTGTCGA | 0.0753
ATAATCGA | 0.146
CTATCTTA | 0.0111
CCGACAAG | -0.0166
TACTAGTA | 0.273
GATTTATA | 0.319
CTCTCTTC | -0.215
CAACGTTG | 0.263
AACAATAA | 0.211
CCAGAGCA | -0.00085
ACGTGCGC | 0.122
ACCCGTTC | -0.0216
CCCTATAG | -0.143
ATGTAAGA | 0.227
AAATTACC | 0.081
AAGGCTGA | -0.00348

Sequence | PBM E-score
GCCCTCCC | -0.19
ATACATAA | 0.12
ATTTGTGC | 0.148
CGCTGACC | 0.117
GATTATAA | 0.29
ACTCCCGA | 0.0151
CAAAGTAA | -0.00082
AGAATCGA | 0.0389
CGCGGATC | 0.0644
CGTTACGA | 0.111
ATTAAAAC | 0.108
GTTAGTAA | 0.422
ACGGCTGA | 0.0503
CCCAGATA | -0.0901
GTATAAGA | -0.0708
CAACGAAA | 0.162
CCTGACTC | -0.139
ACAGACAG | 0.0659
TCATGACA | 0.301
AATTTTCC | 0.26
GATGATTA | 0.126
CCTGACTA | 0.351
AGTCCTTG | -0.0247
GATGACTA | 0.172
ACCAGATG | -0.0464

Sequence | PBM E-score
CCAATCGC | 0.0869
ACCTAATA | 0.137
CGCTCAAA | 0.0635
ATTGATTA | 0.286
GGAGCACC | -0.0566
TATACCAA | 0.0311
AATAGCGA | 0.214
CCAGTCTC | -0.286
AATCCGAA | -0.0355
AATCAGCT | 0.274
CCAACGCA | 0.0411
AAAAGAAC | 0.118
ATGAATCA | 0.0957
AGATCCCG | 0.281
AGGGGCGC | -0.103
ACCTCTTA | 0.153
CCGAGTGC | 0.089
GTAAGCAC | 0.163
ACCCATGA | -0.0855
AGAACGCG | 0.0894
GGGCATTA | -0.152
GCCGCAAC | 0.0201
CTTCTGAA | 0.0469
CGAGCGAG | 0.258
AAGCCCTT | -0.0922

Sequence | PBM E-score
AAACCGCC | -0.0149
AATATTTC | 0.264
CTATCAAG | 0.0773
CTCAATTC | 0.066
GGACGTTA | 0.0449
AAGTAACG | -0.0002
CAGAGAGG | -0.329
ACACCCGA | 0.134
AAGCACAG | 0.0641
GATAACTA | 0.1
ATTTCTCC | -0.0308
ATGATGCA | 0.222
CCAGCCAG | -0.207
ACGGTACA | 0.0323
CAATTACA | 0.241
ATGACGAA | 0.145
GTTATTCA | 0.251
GTTCCGCA | 0.252
GCTAATAC | 0.152
AATTCGGC | -0.0493
CTAATCAG | 0.227
ACATTATC | 0.274
ACGAAAAT | 0.189
CAGCGGGC | 0.00044
ACAGGCAA | 0.0554

Sequence | PBM E-score
ATATAAGA | 0.22
AGATGGGA | -0.204
GTTGCTGA | 0.111
ATTTGTAA | 0.411
CAGCGCTA | 0.157
GACCGGGC | -0.104
TCTTCAAA | -0.0389
TTTATAAA | 0.261
GTGCTCTA | -0.119
CAACCAAA | 0.0894
GCAAGAAC | 0.0479
CTCGCGAA | 0.0936
AATAAATT | 0.282
CAAATTTG | 0.33
AGAGAATA | 0.0902
AATATATA | 0.244
TCGAAACA | 0.251
AAACTCAA | 0.163
CATATAAG | 0.00934
ATAAGCGC | 0.139
ATTCGTTA | 0.158
AATCATGG | 0.048
AAAATAAA | 0.128
TAAATTTA | 0.154
AAATCGTG | 0.263

Sequence | PBM E-score
CTGACCAA | 0.276
CAAATGGG | 0.0861
GAGACGTA | -0.0175
ACGGACCT | -0.0269
ATCAGCAC | 0.0147
CGTGATGA | 0.0624
CATGTAAG | 0.129
CGCTGACA | 0.297
ATATATCA | 0.134
GTACGTGA | 0.0217
GTGCGGAA | 0.0803
CTTTCACA | 0.209
CAAATATG | 0.135
CGCGCGCA | 0.242
AATATGTG | 0.251
CGTGCCAC | -0.091
TTAACAAA | 0.0927
CAAGATTG | -0.0156
CACACAGC | 0.107
AACTAAAA | 0.133
AATTATAC | 0.172
ATATTAAG | 0.115
GTATTTAA | 0.0263
GGGCCTCA | -0.0631
ATAAATTG | 0.253

Sequence | PBM E-score
AACAATAC | 0.135
AATATCCC | -0.00553
ATTGATTC | 0.12
CAATCCTA | -0.015
ACACGCGG | 0.0311
GTTATTAA | 0.291
CTTAGTCA | 0.38
GCAAAAGA | -0.0108
TAAGCACA | 0.295
CAACGTTC | -0.009
ATGCCTTC | -0.162
GGAATTAC | 0.21
ATCTCGCG | 0.256
CACTAGTA | 0.0511
ATTAATTC | 0.304
AAAATTTG | 0.196
AAAGATAG | 0.00786
CAGAATGG | -0.00601
CGCTATGA | 0.119
CATAAATA | 0.171
TGTACCAA | -0.0377
ATATTAGA | 0.197
TCGGGGAA | 0.0236
AATAGCGC | 0.269
CCGGGGAC | -0.235
